We go through 28 molecules from ChEMBL document CHEMBL3988442, “University of Dundee, Small-Polar-MMV Screening Library” (2021).

About 1,000 (1.4%) of roughly 69,000 compounds showed an effect of 50% or more. The full list was thinned out, with strong results kept by preference.

For the experiment, the system named is Leishmania donovani. The experiment is described as follows: Leishmania intramacrophage assay. It is filed as functional, organism-based. Set-up: scale not given: in the data most compounds retested in dose-response had high values.

Take `CN(C)CCN1C(=O)CC[C@@H]2[C@H]1CCN2C(=O)c1ccc(C#N)cc1.O=C(O)C(F)(F)F`: the “Percent Effect” value (30.3 µM, […]) is listed as 2.551%.

Regarding `Cc1ccc(CN(CCCn2ccnc2)Cc2c[nH]cn2)s1.O=C(O)CC(O)(CC(=O)O)C(=O)O`, the “Percent Effect” value (30 µM, 30.03 µM) is given as 29.23%.

Regarding `CCc1ccc(CN(CCCn2ccnc2)Cc2ccc(C)s2)o1.O=C(O)CC(O)(CC(=O)O)C(=O)O`, for the setting “30 µM, 30.03 µM”, the “Percent Effect” value was determined as 12.85%.

For `CC(NC(=O)N(C)Cc1ccsc1)c1ccc2c(c1)OCO2` (stereo not drawn), where the note is “30 µM, 30.03 µM”, the “Percent Effect” value came to 29.16%.

Turning to `O=C(Nc1nncs1)NC1CCOc2ccccc21` (stereo not drawn), the “Percent Effect” value (30 µM, 30.03 µM) is listed as -9.341%.

Turning to `Cn1cc(CN2CC[C@H]3O[C@@H](COCc4cccnc4)CC[C@H]32)cn1.O=C(O)C(F)(F)F.O=C(O)C(F)(F)F`, the “Percent Effect” value (30.3 µM, […]) turned out to be 18.07%.

On to `O=C(COc1ccccc1)NCC1CCN(Cc2ccsc2)CC1`, for which, for the setting “30.3 µM, […]”, the “Percent Effect” value was determined as 8.301%.

As to `CCCS(=O)(=O)N1C[C@@H]2CN(Cc3ccoc3)CCO[C@@H]2C1.O=C(O)C(F)(F)F`, where the note is “30.3 µM, […]”, the “Percent Effect” value is reported as 15.12%.

In the case of `Cc1ccc(OCCCC(=O)Nc2nonc2C)cc1C`, the “Percent Effect” value (30.3 µM, […]) is 1.215%.

As to `Cc1ccsc1CCNC(=O)CCC(=O)NC1CCCC1`, the “Percent Effect” value (30.3 µM, […]) came to 16.22%.

With `Cc1ncsc1-c1nc(-c2cccc(CN3CCOCC3)c2)no1`, the “Percent Effect” value (30.3 µM, […]) is reported as 19.67%.

For the molecule `Cc1nnsc1-c1nnc2sc(C(C)C)nn12`, under “30.3 µM, […]”, the “Percent Effect” value was 39.28%.

Regarding `Cc1nn2c(-c3snnc3C)nnc2s1`, the “Percent Effect” value (30.3 µM, […]) is 93.73%.

In the case of `Cc1nnsc1-c1nnc2sc(C3CCC3)nn12`, the “Percent Effect” value (30.3 µM, […]) was determined as 11.99%.

Regarding `CCN1CCN(Cc2ccnc(-c3cccnc3)n2)CC1.O=C(O)CC(O)(CC(=O)O)C(=O)O`, the “Percent Effect” value (30 µM, 30.03 µM) turned out to be 7.725%.

For `Cc1ncsc1C(=O)N(C)Cc1ccsc1`, the “Percent Effect” value (30 µM) was 23.48%.

`CCc1nc(NCC(=O)N2CCOCC2)c2c(n1)c(C)nn2CC`: the “Percent Effect” value (30 µM, 30.03 µM) worked out at 6.056%.

For `Cc1cc(NC(=O)NCC(C)N2CCc3ccccc32)no1` (stereo not drawn), where the note is “30 µM, 30.03 µM”, the “Percent Effect” value was 27.07%.

For the molecule `CN(Cc1cccnc1N)Cc1cccc2ncccc12`, under “30.3 µM, […]”, the “Percent Effect” value is listed as 48.64%.

In the case of `CN(Cc1cccc(OCCO)c1)Cc1cccc2ncccc12`, the “Percent Effect” value (30.3 µM, […]) was determined as 37.97%.

As to `CN(Cc1cccc(CCN)c1)Cc1cccc2ncccc12`, the “Percent Effect” value (30.3 µM, […]) is recorded as 68.5%.

Consider `CN(CCCc1cnn(C)c1)C(=O)C1CCC(=O)N(C2CCCC2)C1` (stereo not drawn), for which, under “30.3 µM, […]”, the “Percent Effect” value is recorded as 11.37%.

In the case of `COCCN1CCC(CNC(=O)C2(S(C)(=O)=O)CCCC2)CC1`, the “Percent Effect” value (30.3 µM, […]) is 19.2%.

Consider `COCCN(C)C(C(=O)O)c1ccc(F)c(C)c1` (stereo not drawn), for which, where the note is “30.3 µM, […]”, the “Percent Effect” value is reported as 7.085%.

For the molecule `CC(C)NC(=O)C1CN(Cc2ccc(F)cc2)CC12CCOCC2.O=C(O)C(F)(F)F` (stereo not drawn), under “30.3 µM, […]”, the “Percent Effect” value is 44.53%.

With `Cl.NC(CC1CCCC1)c1ccccc1` (stereo not drawn), the “Percent Effect” value (30.3 µM, […]) is 14.4%.

Take `NC(CC1CCCC1)c1ccc(Oc2ccccc2)cc1` (stereo not drawn): the “Percent Effect” value (30.3 µM, […]) is on record as 99.72%.

For `OC(CN1CCN(CC2CCCCC2)CC1)c1ccccc1` (stereo not drawn), the “Percent Effect” value (30.3 µM, […]) was 24.85%.
